The source of these data is PubChem BioAssay (NCATS).

Experiment [1] is described as follows: AP1 Signaling Pathway (AID 357).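 Further: ME-180 reporter cells stimulated with EGF at its EC50 level; on the % scale 0 is the no-effect control and ±100 the full control effect.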 Particulars: ME-180 AP-1-bla reporter, EGF-induced, beta-lactamase ratio, 5 h; at 38 µM (top of the series) unless noted. Put shortly: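 AP-1-bla ME-180 cells, Opti-MEM + 0.5% dialyzed FBS, plated overnight 37 °C. Cpd titration + EC50 EGF, 5 h 37 °C. CCF4 2.5 h RT; ex 405, em 460/530 ratio → %activity, AC50.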
For experiment [2], the target named is Cytochrome P450 1A2 (Homo sapiens) (UniProt P05177). Nature of the experiment: p450-cyp1a2 (AID 410; calls by dose curve; further: potency means the concentration at half of the fitted maximal effect;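 on activity change, negative = inhibition: -100% = full effect of reference inhibitor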). The procedure, abridged:
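Human CYP1A2 (20nM) demethylated Luciferin-ME at its Km (100uM) in 100mM KPO4. After 10 min compound preincubation, NADPH regeneration ran the reaction 60 min at room temperature. Luciferin was read by luminescence, normalized to 57 uM furafylline.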

Experiment [3] can be described thus: NFAT Signaling Pathway (AID 444).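 Further: carbachol stimulus at about its EC50 of 1 µM final; on the % scale 0 is the no-effect control and ±100 the full control effect.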 Particulars: Jurkat NFAT-bla M1, carbachol, beta-lactamase ratio, 5 h; at 38 µM (top of the series) unless noted. Put shortly: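 Jurkat cells with NFAT-driven β-lactamase reporter and co-expressed M1 receptor, stimulated with carbachol (final 1 uM, ~EC50), compound titration, 5 h at 37 °C. CCF4 loaded 1 h at RT; 460/530 nm ratio gave %activity and AC50.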

Experiment [4] in a line: Stat Signaling Pathway (AID 446).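 Further: ME-180 cervical cancer cells given 40 pM IL-6 alongside compound; SIE-controlled beta-lactamase reporter measured as 460/530 nm FRET emission ratio; on the % scale 0 is the no-effect control and ±100 the full control effect.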 Conditions: ME-180 SIE beta-lactamase reporter, IL-6 stimulated, 5 h; at 38 µM (top of the series) unless noted. The procedure, abridged: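 ME-180 SIE-bla cells; overnight plating; cpd + IL-6 40 pM, 5 h, 37 C; LiveBLAzer 2.5 h RT; 460/530 nm emission ratio. Normalized to 300 pM IL-6 and 125 nM JAK inhibitor controls.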
The target in experiment [5] is Glucocorticoid receptor (Homo sapiens) (UniProt P04150). The experiment is described as follows: GR-GFP Redistribution (AID 450;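 active means compounds whose dose series gives a full or clear partial fitted curve of increased nuclear translocation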; further: potency means the concentration at half of the fitted maximal effect). Conditions: U2OS GR-GFP nuclear translocation, laser cytometry, 2 h.
Glucocorticoid receptor (Homo sapiens), sequence (P04150 whole entry, looked up, the tested form may be a part): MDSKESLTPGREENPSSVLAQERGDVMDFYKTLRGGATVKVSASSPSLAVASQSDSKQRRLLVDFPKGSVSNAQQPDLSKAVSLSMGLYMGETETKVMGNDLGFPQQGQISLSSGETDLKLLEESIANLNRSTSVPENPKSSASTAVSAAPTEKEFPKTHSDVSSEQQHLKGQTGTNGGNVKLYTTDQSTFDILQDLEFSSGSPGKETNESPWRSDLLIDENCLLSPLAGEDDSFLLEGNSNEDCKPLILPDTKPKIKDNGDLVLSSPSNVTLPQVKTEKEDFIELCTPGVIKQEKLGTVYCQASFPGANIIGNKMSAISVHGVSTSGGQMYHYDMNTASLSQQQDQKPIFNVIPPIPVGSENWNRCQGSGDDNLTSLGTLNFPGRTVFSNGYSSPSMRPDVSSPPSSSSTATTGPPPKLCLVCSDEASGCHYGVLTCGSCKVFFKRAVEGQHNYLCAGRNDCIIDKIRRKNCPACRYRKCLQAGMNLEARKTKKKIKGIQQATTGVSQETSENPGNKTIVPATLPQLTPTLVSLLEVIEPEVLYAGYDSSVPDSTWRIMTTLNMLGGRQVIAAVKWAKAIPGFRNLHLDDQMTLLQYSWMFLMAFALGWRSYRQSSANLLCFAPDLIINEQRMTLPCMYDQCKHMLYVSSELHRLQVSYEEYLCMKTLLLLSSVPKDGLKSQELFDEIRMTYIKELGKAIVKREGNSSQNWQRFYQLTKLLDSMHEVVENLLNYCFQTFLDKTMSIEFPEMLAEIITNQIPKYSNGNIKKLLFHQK
For experiment [6] the target is unchanged. The experiment is described as follows: GR-EFC Redistribution (AID 451; calls by dose curve; further: potency means the concentration at half of the fitted maximal effect). Particulars: CHO-K1 GR-EFC translocation, beta-gal luminescence, 2 h. The procedure, abridged: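 CHO-K1 cells expressing nuclear EA and GR-ED fragments of b-gal; compounds titrated up to 46 uM final, 2 h at 37 C. GR nuclear translocation read as complemented b-gal luminescence after 1 h RT detection.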

The target of experiment [7] is Mitogen-activated protein kinase 10 (Mus musculus) (UniProt Q61831). The experiment is described as follows: JNK3 AlphaScreen Assay (AID 530).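 Further: kinase came from lysate of stimulated human HepG2 cells; signal reports phosphorylation of biotinylated GST-cJun 1-79 at Ser73 with 10 µM ATP; on the % scale 0 is the no-effect control and ±100 the full control effect.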 Put shortly: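 qHTS format: compounds tested as titrations against IL-1beta/TNF-alpha-activated HepG2 lysate JNK3 with biotin-GST-cJun substrate and 10 uM ATP at room temperature. Loss of anti-phospho-cJun AlphaScreen signal indicates inhibition.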
A general note: In Alpha technology, singlet oxygen from a donor bead excites a nearby acceptor bead.

A short description of experiment [8]: Cell Viability - BJ (AID 421; calls by dose curve;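 further: potency means the concentration at half of the fitted maximal effect; cells exposed to compound for 40 hours at 37 °C before readout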). Conditions: BJ fibroblast viability, qHTS. The procedure, abridged:
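Luminescent ATP signal (CellTiter-Glo, 20 min at room temperature) served as the read-out of viable BJ cells after 40 hours of compound treatment. Responses were scaled between DMSO and 100 uM tamoxifen, and AC50 values were obtained by Hill modeling.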

Experiment [9] in a line: Cell Viability - Jurkat (AID 426;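 active means dose-dependent loss of cell ATP signal giving a full or clear fitted curve, ranked by lower potency value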; further: potency means the concentration at half of the fitted maximal effect). Conditions: qHTS. Put shortly:
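Jurkat (clone E6-1, human T-cell leukemia) cells, 5000/well in complete medium, were exposed to compound for 40 hr at 37 °C. Viability was read as intracellular ATP by CellTiter-Glo luminescence; AC50 came from Hill fits of concentration-response data.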

Experiment [10] is described as follows: Cell Viability - Hek293 (AID 427;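 active means compounds whose dose-response curve shows a full or clear partial loss of cell viability, called from curve shape rather than a numeric limit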;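 further: potency means the concentration at half of the fitted maximal effect; cells exposed to compound for 40 hours at 37 °C before reading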). Particulars: qHTS. The procedure, abridged:
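Luminescent ATP read-out (CellTiter-Glo, 20 min RT) after 40 hr compound exposure at 37 °C in complete medium. Signal normalized to DMSO (basal) and 100 uM tamoxifen (100% inhibition); concentration-response fitted with the standard Hill equation to give AC50.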

Experiment [11] can be described thus: Cell Viability - HepG2 (AID 433; calls by dose curve;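 further: potency means the concentration at half of the fitted maximal effect; potency for ATP loss meaning cytotoxicity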). Particulars: qHTS. The procedure, abridged:
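In this qHTS format, a 40 h, 37 °C compound incubation of HepG2 cells in complete medium precedes a 20 min CellTiter-Glo step at room temperature. Tamoxifen and doxorubicin serve as positive controls; Hill-equation fits yield AC50.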

Experiment [12] is described as follows: Cell Viability - MRC5 (AID 434; calls by dose curve;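 further: potency means the concentration at half of the fitted maximal effect; potency reflects cytotoxicity seen as loss of intracellular ATP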). Particulars: MRC5 lung fibroblast viability, qHTS. Put shortly:
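MRC5 normal human lung fibroblasts, 1500 cells/well, exposed to compound for 40 hr at 37 C. Cellular ATP was read by CellTiter-Glo luminescence; data normalized to DMSO and 100 uM tamoxifen, with AC50 from Hill fits.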
(Quantitative high-throughput screening tests each substance at several concentrations.)

Experiment [13] is described as follows: Cell Viability - SK-N-SH (AID 435; calls by dose curve;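 further: potency means the concentration at half of the fitted maximal effect; compound exposure lasted 40 h at 37 °C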). Conditions: SK-N-SH neuroblastoma cell viability qHTS. The procedure, abridged:
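Human neuroblastoma line, 40 h exposure at 37 °C, ATP quantified via luciferase luminescence; DMSO and 100 uM tamoxifen define 0 and 100% inhibition for AC50 fitting.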

Experiment [14] can be described thus: Cell Viability - N2a (AID 540; active means well fitted curve in the direction sought with a large enough effect; an effect the other way counts as inactive or inconclusive;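 further: plate controls were DMSO alone for no effect and tamoxifen control for full effect; nearly all actives have a fitted effect of over 45% in size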). Put shortly:
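Mouse neuroblastoma N2a cells (1500/well) were preincubated 5 hr at 37 °C, then exposed to compounds for 40 hr at 37 °C in complete medium. Viability was read as intracellular ATP by CellTiter-Glo luminescence; AC50 from Hill fits.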

A short description of experiment [15]: Cell Viability - NIH 3T3 (AID 541; active means well fitted curve in the direction sought with a large enough effect; an effect the other way counts as inactive or inconclusive;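 further: plate controls were DMSO alone for no effect and tamoxifen positive control for full effect; nearly all actives have a fitted effect of over 25% in size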). The procedure, abridged:
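NIH 3T3 mouse embryo fibroblasts (1000 cells/well) were plated in complete medium and treated with compound for 40 hr at 37 °C. Viability was read as intracellular ATP by CellTiter-Glo luminescence; AC50 values came from Hill-equation fits of concentration-response data.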

Experiment [16] is described as follows: Cell Viability - HUV-EC-C (AID 542; active means well fitted curve in the direction sought with a large enough effect; an effect the other way counts as inactive or inconclusive; further: on the % scale 0 is the no-effect control and ±100 the full control effect; nearly all actives have a fitted effect of over 35% in size). Put shortly:
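HUV-EC-C normal human vascular endothelial cells, 1000 cells/well, pre-incubated 5 hr at 37 °C, then exposed to compounds for 40 hr at 37 °C in complete medium. Viability measured as intracellular ATP by CellTiter-Glo luminescence; AC50 from Hill fits.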

Experiment [17] can be described thus: Cell Viability - H-4-II-E (AID 543; active means well fitted curve in the direction sought with a large enough effect; an effect the other way counts as inactive or inconclusive; further: on the % scale 0 is the no-effect control and ±100 the full control effect; nearly all actives have a fitted effect of over 35% in size). Put shortly:
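Rat hepatoma H-4-II-E cells (1500/well) were plated, incubated 5 hr at 37 °C, then exposed to compounds for 40 hr at 37 °C. Cellular ATP was read by CellTiter-Glo luminescence; AC50 came from Hill-equation fits of concentration-response data.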

Experiment [18] can be described thus: Cell Viability - SH-SY5Y (AID 544; active means well fitted curve in the direction sought with a large enough effect; an effect the other way counts as inactive or inconclusive;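 further: 0% = DMSO alone and -100% = 100 µM tamoxifen; nearly all actives have a fitted effect of over 55% in size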). The procedure, abridged:
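Human neuroblastoma SH-SY5Y cells (1500/well) in complete medium were exposed to compounds for 40 hr at 37 °C; intracellular ATP was then quantified by CellTiter-Glo luminescence after 20 min at room temperature. AC50 came from Hill-equation concentration-response fits.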

A short description of experiment [19]: Cell Viability - Renal Proximal Tubule (AID 545; active means well fitted curve in the direction sought with a large enough effect; an effect the other way counts as inactive or inconclusive;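 further: 0% = DMSO only and -100% = 100 µM tamoxifen; nearly all actives have a fitted effect of over 40% in size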). The procedure, abridged: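 In this qHTS format, normal rat kidney-derived proximal tubule cells in complete culture medium receive compound titrations, then sit 40 hours at 37 °C before luciferase-based ATP quantitation; potency is reported as AC50 from concentration-response curves.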

SMILES strings stand for the structures. “And” between values parts separate entries of the source, which are not always exact repeats. Equal entries are not always repeated. A number with no mark means an inactive call. Results filed as inconclusive are left out. The source made the active and inactive calls. Unless noted, the call rests on the fitted dose curve; in most records, active means well fitted curve in either direction with a large enough effect (not every such curve was filed as active); inconclusive means small, poorly fitted or top-dose-only effect, or another doubt; inactive means flat fitted curve, though single readings scatter.

Cytochrome P450 1A2 (Homo sapiens), sequence (P05177 whole entry, looked up): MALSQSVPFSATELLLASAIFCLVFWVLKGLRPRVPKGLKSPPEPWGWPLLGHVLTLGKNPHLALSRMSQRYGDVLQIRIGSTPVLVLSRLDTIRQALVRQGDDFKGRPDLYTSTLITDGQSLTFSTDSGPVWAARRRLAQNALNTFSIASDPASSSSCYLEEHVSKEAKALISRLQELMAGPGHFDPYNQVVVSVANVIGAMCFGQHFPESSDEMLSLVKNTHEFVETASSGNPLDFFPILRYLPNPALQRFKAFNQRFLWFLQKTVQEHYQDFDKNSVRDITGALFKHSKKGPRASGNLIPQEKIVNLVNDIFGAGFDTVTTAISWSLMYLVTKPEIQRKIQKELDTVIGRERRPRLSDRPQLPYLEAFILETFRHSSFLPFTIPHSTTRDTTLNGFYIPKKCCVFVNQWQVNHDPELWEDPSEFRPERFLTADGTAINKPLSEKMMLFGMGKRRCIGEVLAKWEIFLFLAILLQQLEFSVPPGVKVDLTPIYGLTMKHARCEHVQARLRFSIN

Regarding `O=c1cc(-c2ccccc2)[nH]c2nc(Cl)ccc12`, the activity change, negative = inhibition is -2.89% in experiment [1] and -13% in experiment [3]. In addition, the Potency in experiment [2] is 398 nM (active); in [5], more than 46 µM. Moreover, the activity, negative = inhibition in experiment [4] is -25.2%.

Turning to `CCCn1c(=O)c2c(ncn2C)n(CCC)c1=O`, the activity change, negative = inhibition in [1] is 2.31%; in [3] it was 0.366%. Besides, the Potency in experiment [2] was 7940 nM (active). The activity, negative = inhibition in experiment [4] is 28.8%.

On to `O=C(O)Cc1ccc(O)c(O)c1`, for which the results for the activity change, negative = inhibition in experiment [1] and in experiment [3] were -7.22% and 12.7%, respectively. Moreover, the Potency entry in experiment [2] is “inactive”. Also, the activity, negative = inhibition in experiment [4] is 18.6%. The Potency in experiment [5] and in experiment [6] was more than 46 µM in each case. Besides, the compound was classed as inactive in experiment [7].

On to `S=C(S)N1CCCC1`, for which the activity change, negative = inhibition in experiment [1] was 12.8%; in [3], -9.46%. Moreover, the Potency was 31.6 µM (active) and 12.6 µM (active) in [2]; more than 46 µM in [5]; more than 46 µM in experiment [6]. Also, the activity, negative = inhibition in experiment [4] is 7.91%.

Turning to `Cc1nc2c(OCc3ccccc3)cccn2c1CC#N`, the figures for the activity change, negative = inhibition in experiment [1] and in experiment [3] were -13% and 4.14%, respectively. Besides, the Potency in experiment [2] is 2 µM (active) and 398 nM (active); in experiment [5] it was more than 46 µM; in [6], more than 46 µM. The activity, negative = inhibition in [4] was -13.9%. In addition, the call in [7] was inactive.

As for `CC(=O)C(C)=O`, the activity change, negative = inhibition in experiment [1] was -3.27%; in experiment [3] it was 3.23%. For the same compound, the Potency result in experiment [2] is “inactive”. Moreover, the Potency in [8], in [9], in [10], in experiment [11], in experiment [12] and in experiment [13] was more than 92 µM throughout. Further, the Potency in [5] was more than 46 µM. For the same compound, the activity, negative = inhibition in experiment [4] is 31.9%. In addition, the compound was called inactive in [7], in experiment [14], in experiment [15], in experiment [16], in [17] and in experiment [18]. Further, in experiment [19], the call was inactive.

In the case of `Cc1nc(N=Nc2ccc(S(=O)(=O)O)cc2S(=O)(=O)O)c(COP(=O)(O)O)c(C=O)c1O`, the activity change, negative = inhibition in experiment [1] was -10.9%; in experiment [3], 2.46%. In addition, the Potency result in experiment [2] was “inactive”. Also, the activity, negative = inhibition in experiment [4] is 5.69%. The Potency in [5] and in [6] was more than 46 µM throughout. Further, the outcome in experiment [7] was inactive.

Regarding `NC/C=C\C(=O)O`, the activity change, negative = inhibition is 2.58% and 1.13% in [1]; 4.38% and -3.77% in [3]. In experiment [2], the Potency entry is “inactive”. The activity, negative = inhibition in [4] is 22.6% and 7.43%. For the same compound, the Potency in experiment [5] was more than 46 µM.
